Source: the supplement of paper PMC10849652
The full data set covers some 7,900 targets. This sample favours those with a hit. About 0.6% of all pairs of compound and target were hits. A number with no mark means an inactive call.

Assays:
Assay in all cases: log2 fold change, soluble protein after heating vs DMSO (PISA); higher = thermal stabilisation; K562 cells, 10 uM, 30 min; active = over 0.2 and 3.5 SD of the protein, either way, in both replicates (recomputed)
[1] = compound: NC(=O)Nc1cc(-c2cccc(F)c2)sc1C(=O)N[C@H]1CCCNC1
Outline: (§1)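 Soluble protein was quantified by TMTpro 16plex LC-MS/MS after channel sums were equalised. It was obtained as the supernatant after 21,000xg for 90 min from pooled aliquots of K562 cells (2×10^6 cells/mL, 10 μM compound, 30 min) heated for 3 min across 48°C-58°C and extracted in PBS with 0.5% NP-40 at 4°C. Thermal stability values are relative to control samples and come from duplicates. They are given as log2 fold changes.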

[2] = compound: NC(=O)c1cnc(N[C@@H]2CCCC[C@@H]2N)nc1Nc1cccc(-n2nccn2)c1
Outline: as §1

[3] = compound: NC1(c2ccc(-c3nc4ccn5c(=O)[nH]nc5c4cc3-c3ccccc3)cc2)CCC1
Outline: as §1

[4] = compound: NCC(=O)Nc1ccc(-n2nc(C(F)(F)F)cc2-c2ccc3c(ccc4ccccc43)c2)cc1
Outline: as §1

entinostat = compound: Nc1ccccc1NC(=O)c1ccc(CNC(=O)OCc2cccnc2)cc1 [entinostat]
Outline: as §1

vorinostat = compound: O=C(CCCCCCC(=O)Nc1ccccc1)NO [vorinostat]
Outline: as §1

citarinostat = compound: O=C(CCCCCCNC(=O)c1cnc(N(c2ccccc2)c2ccccc2Cl)nc1)NO [citarinostat]
Outline: as §1

silmitasertib = compound: O=C(O)c1ccc2c(c1)nc(Nc1cccc(Cl)c1)c1ccncc12 [silmitasertib]
Outline: as §1

[5] = compound: O=C1NC(=O)C(c2cnc3ccccn23)=C1c1cn2c3c(cc(F)cc13)CN(C(=O)N1CCCCC1)CC2
Outline: as §1

[6] = compound: c1cc(OCCN2CCCCC2)cc(-c2n[nH]c3ccc(-c4nnc[nH]4)cc23)c1
Outline: as §1

entospletinib = compound: c1cn2cc(-c3ccc4cn[nH]c4c3)nc(Nc3ccc(N4CCOCC4)cc3)c2n1 [entospletinib]
Outline: as §1

UniProt O95379, sequence (O95379 whole entry, looked up): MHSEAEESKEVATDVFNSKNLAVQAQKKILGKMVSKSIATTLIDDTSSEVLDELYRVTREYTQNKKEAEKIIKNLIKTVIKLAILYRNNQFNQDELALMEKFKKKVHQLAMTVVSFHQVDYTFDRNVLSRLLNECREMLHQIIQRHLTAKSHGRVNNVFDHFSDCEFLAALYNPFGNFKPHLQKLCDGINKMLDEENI
UniProt Q9UL33, sequence (Q9UL33 whole entry, looked up): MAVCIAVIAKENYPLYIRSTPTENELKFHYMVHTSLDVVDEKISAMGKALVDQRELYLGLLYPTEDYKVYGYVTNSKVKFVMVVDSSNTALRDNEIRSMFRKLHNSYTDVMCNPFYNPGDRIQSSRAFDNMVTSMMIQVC
UniProt Q96FX7, sequence (Q96FX7 whole entry, looked up): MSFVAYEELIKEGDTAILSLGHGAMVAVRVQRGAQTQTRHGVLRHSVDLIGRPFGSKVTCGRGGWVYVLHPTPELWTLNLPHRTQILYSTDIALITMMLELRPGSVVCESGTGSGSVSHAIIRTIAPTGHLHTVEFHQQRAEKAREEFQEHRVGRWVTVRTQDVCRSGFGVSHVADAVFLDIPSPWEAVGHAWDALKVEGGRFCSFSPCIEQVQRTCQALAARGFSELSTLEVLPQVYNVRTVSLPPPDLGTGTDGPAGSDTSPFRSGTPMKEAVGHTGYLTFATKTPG
UniProt Q96AX1, sequence (Q96AX1 whole entry, looked up): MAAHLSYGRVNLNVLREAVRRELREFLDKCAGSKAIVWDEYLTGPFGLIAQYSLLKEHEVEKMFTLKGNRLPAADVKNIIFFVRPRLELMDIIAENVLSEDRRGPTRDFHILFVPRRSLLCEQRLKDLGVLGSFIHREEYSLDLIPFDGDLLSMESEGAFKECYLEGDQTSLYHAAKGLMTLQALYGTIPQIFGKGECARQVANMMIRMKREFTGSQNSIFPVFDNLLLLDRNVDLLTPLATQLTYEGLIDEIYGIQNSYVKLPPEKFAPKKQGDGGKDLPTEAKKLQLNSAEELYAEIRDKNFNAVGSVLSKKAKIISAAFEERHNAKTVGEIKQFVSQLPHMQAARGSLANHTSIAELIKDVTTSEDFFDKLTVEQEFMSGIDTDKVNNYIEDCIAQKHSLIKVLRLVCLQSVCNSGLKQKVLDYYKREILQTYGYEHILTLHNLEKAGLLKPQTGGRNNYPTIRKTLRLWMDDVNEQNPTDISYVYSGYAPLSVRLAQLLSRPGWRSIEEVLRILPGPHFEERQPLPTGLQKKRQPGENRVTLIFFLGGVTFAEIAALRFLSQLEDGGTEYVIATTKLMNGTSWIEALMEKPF
UniProt Q9Y5K5, sequence (Q9Y5K5 whole entry, looked up): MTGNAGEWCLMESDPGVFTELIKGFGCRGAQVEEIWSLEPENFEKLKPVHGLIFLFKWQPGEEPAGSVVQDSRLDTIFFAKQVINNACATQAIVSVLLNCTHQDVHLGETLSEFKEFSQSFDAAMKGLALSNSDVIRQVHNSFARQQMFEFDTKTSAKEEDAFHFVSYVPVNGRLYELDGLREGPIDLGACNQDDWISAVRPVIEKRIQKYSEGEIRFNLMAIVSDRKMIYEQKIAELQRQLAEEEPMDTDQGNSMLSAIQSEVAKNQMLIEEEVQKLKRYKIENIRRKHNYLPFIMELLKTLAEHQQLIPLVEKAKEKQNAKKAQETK
UniProt Q8N1B4, sequence (Q8N1B4 whole entry, looked up): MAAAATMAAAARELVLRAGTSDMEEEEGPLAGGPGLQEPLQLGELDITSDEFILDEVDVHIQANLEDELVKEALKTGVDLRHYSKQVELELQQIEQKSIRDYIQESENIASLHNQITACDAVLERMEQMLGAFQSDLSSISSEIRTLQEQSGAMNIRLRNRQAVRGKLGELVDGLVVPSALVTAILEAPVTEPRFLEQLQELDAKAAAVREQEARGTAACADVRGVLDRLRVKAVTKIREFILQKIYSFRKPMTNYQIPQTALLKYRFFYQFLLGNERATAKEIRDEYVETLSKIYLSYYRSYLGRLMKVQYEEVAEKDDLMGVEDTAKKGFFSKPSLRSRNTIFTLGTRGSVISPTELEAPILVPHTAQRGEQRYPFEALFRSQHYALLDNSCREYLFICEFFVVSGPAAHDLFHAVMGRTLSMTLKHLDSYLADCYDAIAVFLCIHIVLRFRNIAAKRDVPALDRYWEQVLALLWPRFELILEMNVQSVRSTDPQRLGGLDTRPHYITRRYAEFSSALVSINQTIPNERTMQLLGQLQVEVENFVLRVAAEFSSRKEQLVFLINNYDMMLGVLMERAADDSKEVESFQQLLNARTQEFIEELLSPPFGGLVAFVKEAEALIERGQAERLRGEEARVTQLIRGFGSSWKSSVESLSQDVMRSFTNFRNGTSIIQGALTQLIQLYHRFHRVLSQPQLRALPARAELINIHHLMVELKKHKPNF
UniProt Q9NQW7, sequence (Q9NQW7 whole entry, looked up): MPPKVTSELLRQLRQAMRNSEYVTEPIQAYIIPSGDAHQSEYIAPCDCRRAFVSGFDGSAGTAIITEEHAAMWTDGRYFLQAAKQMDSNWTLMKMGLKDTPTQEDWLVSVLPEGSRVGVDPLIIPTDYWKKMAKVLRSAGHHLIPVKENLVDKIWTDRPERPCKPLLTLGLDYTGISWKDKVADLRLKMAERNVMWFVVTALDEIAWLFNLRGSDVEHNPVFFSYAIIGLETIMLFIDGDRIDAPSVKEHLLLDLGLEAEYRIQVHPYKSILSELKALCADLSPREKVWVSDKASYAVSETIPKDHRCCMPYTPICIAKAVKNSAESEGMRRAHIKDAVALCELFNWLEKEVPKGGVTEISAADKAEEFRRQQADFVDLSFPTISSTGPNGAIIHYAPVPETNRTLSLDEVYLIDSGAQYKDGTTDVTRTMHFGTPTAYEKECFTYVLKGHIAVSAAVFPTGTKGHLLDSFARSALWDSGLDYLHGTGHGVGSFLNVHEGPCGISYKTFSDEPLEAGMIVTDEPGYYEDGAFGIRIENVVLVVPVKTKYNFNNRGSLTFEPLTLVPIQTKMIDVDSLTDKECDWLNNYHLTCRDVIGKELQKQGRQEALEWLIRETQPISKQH
UniProt P28908, sequence (P28908 whole entry, looked up): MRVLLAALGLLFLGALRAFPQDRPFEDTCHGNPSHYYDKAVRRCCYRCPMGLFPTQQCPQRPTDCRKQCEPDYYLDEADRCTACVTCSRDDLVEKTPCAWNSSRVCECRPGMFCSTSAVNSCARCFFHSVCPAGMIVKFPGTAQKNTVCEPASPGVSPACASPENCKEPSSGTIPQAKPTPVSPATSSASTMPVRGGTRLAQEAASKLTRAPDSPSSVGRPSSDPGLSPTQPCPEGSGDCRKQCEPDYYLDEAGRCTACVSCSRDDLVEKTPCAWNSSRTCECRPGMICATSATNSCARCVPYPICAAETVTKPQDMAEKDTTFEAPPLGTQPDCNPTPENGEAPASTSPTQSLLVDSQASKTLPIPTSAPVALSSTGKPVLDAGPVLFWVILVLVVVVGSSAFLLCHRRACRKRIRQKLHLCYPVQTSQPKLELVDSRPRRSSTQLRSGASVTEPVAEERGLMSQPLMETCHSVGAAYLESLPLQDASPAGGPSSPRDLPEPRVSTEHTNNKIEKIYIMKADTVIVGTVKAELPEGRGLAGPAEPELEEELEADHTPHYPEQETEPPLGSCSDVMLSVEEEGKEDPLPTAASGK
UniProt Q9NUM4, sequence (Q9NUM4 whole entry, looked up): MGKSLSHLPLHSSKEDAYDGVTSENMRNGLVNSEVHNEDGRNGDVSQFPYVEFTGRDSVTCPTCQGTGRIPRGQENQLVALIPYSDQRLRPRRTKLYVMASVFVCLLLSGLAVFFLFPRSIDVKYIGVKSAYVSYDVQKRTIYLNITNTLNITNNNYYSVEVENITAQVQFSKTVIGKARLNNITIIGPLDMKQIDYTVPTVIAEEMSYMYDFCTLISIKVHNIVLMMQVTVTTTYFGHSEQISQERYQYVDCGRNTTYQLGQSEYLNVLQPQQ
UniProt Q9UBK9, sequence (Q9UBK9 whole entry, looked up): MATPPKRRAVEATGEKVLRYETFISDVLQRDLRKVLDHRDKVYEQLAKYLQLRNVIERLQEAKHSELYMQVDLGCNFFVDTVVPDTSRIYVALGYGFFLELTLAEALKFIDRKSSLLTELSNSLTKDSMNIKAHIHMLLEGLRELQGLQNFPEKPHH
UniProt O43617, sequence (O43617 whole entry, looked up): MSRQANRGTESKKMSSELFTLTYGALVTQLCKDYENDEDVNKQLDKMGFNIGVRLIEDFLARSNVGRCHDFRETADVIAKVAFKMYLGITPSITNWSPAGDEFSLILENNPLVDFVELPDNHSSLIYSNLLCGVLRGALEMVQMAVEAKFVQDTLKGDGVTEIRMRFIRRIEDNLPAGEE
UniProt Q8IY95, sequence (Q8IY95 whole entry, looked up): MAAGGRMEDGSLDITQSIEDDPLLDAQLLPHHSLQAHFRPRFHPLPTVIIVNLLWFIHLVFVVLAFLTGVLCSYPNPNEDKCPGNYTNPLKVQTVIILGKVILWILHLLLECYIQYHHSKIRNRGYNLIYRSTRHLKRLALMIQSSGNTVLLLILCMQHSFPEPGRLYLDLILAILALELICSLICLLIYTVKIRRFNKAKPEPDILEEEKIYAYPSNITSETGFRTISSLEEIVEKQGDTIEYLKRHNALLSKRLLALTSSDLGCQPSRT
UniProt O00220, sequence (O00220 whole entry, looked up): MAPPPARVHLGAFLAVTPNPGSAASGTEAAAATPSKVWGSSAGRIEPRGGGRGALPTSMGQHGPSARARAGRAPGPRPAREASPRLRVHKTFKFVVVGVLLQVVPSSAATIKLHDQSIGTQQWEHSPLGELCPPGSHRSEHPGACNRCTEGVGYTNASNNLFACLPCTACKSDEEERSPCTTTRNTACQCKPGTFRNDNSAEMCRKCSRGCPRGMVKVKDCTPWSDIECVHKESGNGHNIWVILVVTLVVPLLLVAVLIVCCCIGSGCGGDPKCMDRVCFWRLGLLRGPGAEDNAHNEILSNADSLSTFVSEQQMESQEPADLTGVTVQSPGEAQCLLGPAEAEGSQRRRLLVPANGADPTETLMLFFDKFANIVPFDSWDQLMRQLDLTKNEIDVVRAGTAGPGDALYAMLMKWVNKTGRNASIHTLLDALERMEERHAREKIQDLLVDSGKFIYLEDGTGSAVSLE

Row | Target | log2 fold change [1] | log2 fold change [2] | log2 fold change [3] | log2 fold change [4] | log2 fold change (entinostat) | log2 fold change (vorinostat) | log2 fold change (citarinostat) | log2 fold change (silmitasertib) | log2 fold change [5] | log2 fold change [6] | log2 fold change (entospletinib)
1 | VPS33A (UniProt Q96AX1) | 0.012 | -0.121 | -0.191 | -0.084 | 0.05 | 0.051 | 0.063 | 0.019 | 0.029 | -0.059 | 0.099
2 | UFM1 isoform 2 (UniProt P61960) | -0.031 | -0.114 | -0.087 | -0.057 | -0.012 | -0.057 | -0.044 | -0.025 | -0.007 | -0.218 | 0.079
3 | WBP4 (UniProt O75554) | 0.28 (active) | 0.079 | 0.006 | 0.111 | 0.058 | 0.098 | 0.055 | -0.026 | 0 | -0.007 | 0.036
4 | VARS2, A0A0G2JL52 | 0.013 | -0.01 | -0.087 | -0.062 | 0.028 | 0.106 | 0.006 | -0.005 | -0.048 | -0.017 | -0.03
5 | TNFRSF10A (UniProt O00220) | -0.097 | -0.019 | 0.06 | 0.029 | -0.202 | -0.178 | -0.011 | 0.028 | -0.069 | -0.07 | 0.011
6 | TNFRSF8 (UniProt P28908) | -0.12 | 0.128 | 0.106 | 0.025 | -0.066 | -0.078 | -0.003 | -0.052 | -0.053 | -0.025 | 0.002
7 | TMEM192 (UniProt Q8IY95) | 0 | -0.01 | -0.374 (active) | 0.01 | -0.017 | -0.061 | -0.02 | 0.037 | 0.03 | -0.005 | 0.071
8 | XPNPEP1 isoform 3 (UniProt Q9NQW7) | -0.04 | -0.052 | -0.126 | -0.07 | 0.015 | 0.399 (active) | 0.062 | -0.037 | -0.02 | 0.025 | -0.027
9 | VTI1A (UniProt Q96AJ9) | -0.07 | 0.014 | -0.125 | -0.014 | -0.009 | 0.028 | -0.016 | 0.051 | -0.01 | -0.039 | 0.013
10 | TNFAIP8 isoform 4 (UniProt O95379) | -0.032 | -0.091 | -0.061 | 0.029 | 0.018 | 0.207 (active) | 0.012 | 0.147 | -0.073 | 0.087 | 0.036
11 | TRIM28 (UniProt Q13263) | -0.006 | -0.008 | -0.038 | -0.007 | 0.038 | 0.032 | 0.036 | 0.036 | -0.048 | -0.009 | -0.025
12 | TMEM106B (UniProt Q9NUM4) | -0.042 | -0.038 | -0.056 | -0.016 | 0.008 | -0.023 | 0.022 | 0.034 | 0 | 0.046 | -0.049
13 | USP48 isoform 8 (UniProt Q86UV5) | -0.077 | 0.002 | -0.235 | -0.125 | 0.351 | 0.178 | 0.177 | 0.094 | -0.177 | -0.157 | 0.067
14 | TMEM63B (UniProt Q5T3F8) | 0.069 | 0.059 | -0.153 | 0.052 | 0.07 | -0.008 | -0.024 | 0.001 | -0.037 | -0.021 | 0.011
15 | UCHL5 (UniProt Q9Y5K5) | -0.003 | -0.029 | -0.124 | -0.045 | 0.048 | 0.063 | 0.08 | 0.04 | -0.084 | -0.026 | -0.023
16 | XPOT (UniProt O43592) | -0.04 | -0.103 | -0.241 | -0.061 | 0.063 | 0.031 | 0.069 | 0.134 | 0.057 | -0.047 | 0.032
17 | VPS52 (UniProt Q8N1B4) | 0.065 | -0.005 | -0.132 | -0.039 | 0.037 | 0.086 | 0.015 | 0.08 | 0.02 | 0.016 | 0.062
18 | TRAPPC11 (UniProt Q7Z392) | -0.033 | -0.11 | -0.187 | 0.007 | 0.011 | 0.012 | -0.006 | 0.044 | -0.036 | -0.053 | 0.012
19 | UXT isoform 2 (UniProt Q9UBK9) | -0.041 | -0.067 | -0.108 | -0.011 | 0.004 | 0.047 | 0.129 | -0.033 | -0.051 | 0.007 | -0.012
20 | WDR43 (UniProt Q15061) | 0.023 | 0.03 | 0.068 | -0.023 | -0.029 | -0.078 | 0.007 | 0.051 | -0.007 | -0.027 | -0.048
21 | TMEM223 (UniProt A0PJW6) | -0.087 | -0.14 | -0.1 | 0.071 | -0.02 | 0.096 | -0.031 | 0.019 | 0.05 | -0.036 | 0.047
22 | TRAPPC3 (UniProt O43617) | 0.017 | -0.056 | -0.145 | -0.058 | 0.022 | 0.004 | 0.038 | 0.032 | 0 | -0.048 | -0.013
23 | TNPO2 (UniProt O14787) | 0.015 | -0.174 | -0.268 | -0.054 | 0.064 | -0.008 | 0.047 | 0.059 | -0.04 | -0.124 | -0.063
24 | UFL1 (UniProt O94874) | -0.06 | -0.013 | -0.107 | -0.066 | 0.059 | 0.074 | 0.063 | 0.029 | -0.013 | -0.048 | -0.025
25 | TSFM (UniProt P43897) | -0.068 | 0.03 | -0.05 | -0.076 | 0.162 | 0.016 | 0.181 | 0.11 | -0.043 | 0 | -0.191
26 | TRAPPC2L (UniProt Q9UL33) | 0.005 | -0.025 | -0.126 | 0.054 | 0.008 | 0.068 | 0.031 | 0.037 | -0.047 | -0.099 | 0.039
27 | TRMT61A (UniProt Q96FX7) | 0.027 | 0.017 | 0.17 | 0.101 | -0.029 | 0.03 | 0.005 | 0.099 | 0.293 | -0.146 | 0.123
